Experimental findings from PubChem BioAssay (EPA / NIEHS) are described below.

Results filed as inconclusive are left out. Active and inactive are the calls of the source. Rule for the calls: active = hit-call score of the fitted dose curve at least 0.9, where 1 is the maximum; inconclusive = response in the unintended direction; inactive = score below 0.9.

Sequence of Estrogen receptor (Homo sapiens) (P03372 whole entry, looked up, the tested form may be a part): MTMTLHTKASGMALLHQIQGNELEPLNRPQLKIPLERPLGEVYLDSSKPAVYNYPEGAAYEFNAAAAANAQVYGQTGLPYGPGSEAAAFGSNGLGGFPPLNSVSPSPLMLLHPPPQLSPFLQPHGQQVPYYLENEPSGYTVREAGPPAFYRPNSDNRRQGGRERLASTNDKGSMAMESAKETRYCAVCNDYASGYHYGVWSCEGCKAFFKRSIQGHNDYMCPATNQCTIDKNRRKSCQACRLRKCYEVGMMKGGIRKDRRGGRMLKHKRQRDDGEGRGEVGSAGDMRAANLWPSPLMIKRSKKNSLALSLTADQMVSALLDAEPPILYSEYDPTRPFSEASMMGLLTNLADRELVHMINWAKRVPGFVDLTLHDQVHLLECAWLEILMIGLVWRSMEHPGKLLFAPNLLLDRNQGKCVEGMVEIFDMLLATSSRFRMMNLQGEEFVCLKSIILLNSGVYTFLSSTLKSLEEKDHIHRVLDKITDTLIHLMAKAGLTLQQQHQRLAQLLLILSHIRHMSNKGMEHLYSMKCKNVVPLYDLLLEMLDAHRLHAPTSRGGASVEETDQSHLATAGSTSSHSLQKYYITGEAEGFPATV

The target of one experiment is Nuclear receptor subfamily 1 group I member 3 (Homo sapiens) (UniProt Q14994). The experiment in a line: ATG_CAR_TRANS: Attagene TRANS-FACTORIAL HepG2 Assay for human Constitutive Androstane Receptor (CAR) (AID 2282969).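 Note: activators raise reporter mRNA above DMSO so AC50 marks induction.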 The following applies: HepG2 Attagene TRANS-FACTORIAL CAR reporter. The essentials: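 Signal is reporter mRNA induction relative to DMSO, measured 24 h after dosing by RT-PCR with fluorescent primer extension and capillary electrophoresis. Human HepG2 liver cells carried transiently transfected chimeric NR-Gal4/GAL4-UAS reporter constructs.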
Sequence of Nuclear receptor subfamily 1 group I member 3 (Homo sapiens) (Q14994 whole entry, looked up, the tested form may be a part): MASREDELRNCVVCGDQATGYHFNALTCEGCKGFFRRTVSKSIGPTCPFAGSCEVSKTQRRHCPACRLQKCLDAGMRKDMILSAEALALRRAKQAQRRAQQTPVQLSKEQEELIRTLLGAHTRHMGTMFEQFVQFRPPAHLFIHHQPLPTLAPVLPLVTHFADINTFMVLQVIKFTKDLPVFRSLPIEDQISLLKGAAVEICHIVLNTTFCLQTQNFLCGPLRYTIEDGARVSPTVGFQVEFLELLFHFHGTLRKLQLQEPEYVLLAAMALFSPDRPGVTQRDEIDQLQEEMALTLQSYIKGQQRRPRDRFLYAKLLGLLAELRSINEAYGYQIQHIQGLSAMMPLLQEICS
As to `C=CC(C)(CCC=C(C)C)OC=O` (stereo not drawn), the molecule was called inactive. On to `Nc1cc([N+](=O)[O-])ccc1O`, for which the result was inactive. With `CCc1c(C)cc(N)c(CC)c1N`, the call was inactive.

With `O=P(c1ccccc1)(c1ccccc1)c1ccccc1`, the result was inactive. As to `CCCCc1ccc(N)cc1`, the outcome was inactive.

Turning to `O=S(=O)(O)c1cccc2c(S(=O)(=O)O)cccc12`, the outcome was inactive. On to `CCCCC(CC)COC(=O)/C=C\C(=O)OCC(CC)CCCC` (stereo not drawn), for which the call was inactive. `CCCCOCCOCCSC#N`: the outcome was inactive.

Consider `COC(=O)OC`, for which the outcome was inactive. As for `Clc1sc(Cl)c(Cl)c1Cl`, the outcome was inactive. Turning to `O=C1OC2(c3cc(Br)c(O)c(Br)c3Oc3c2cc(Br)c(O)c3Br)c2c(Cl)c(Cl)c(Cl)c(Cl)c21`, the molecule was classed as inactive. As for `CN(C)CCCN`, the molecule was classed as inactive.

Take `CC1(C)OC[C@@H]2O[C@@]3(C(=O)O)OC(C)(C)O[C@H]3[C@@H]2O1`: the result was inactive. Regarding `C[Si](O[Si](C)(C)C)O[Si](C)(C)C`, the molecule was called inactive. Same read-out and setting: next, `Cc1ccc(C=O)s1`: “inactive”; `CC(CCO)CCCC(C)(C)O` (stereo not drawn): “inactive”; `CC(=O)OCC=Cc1ccccc1`: “inactive”. For the molecule `CC1=CCC2C(C1)C2(C)C` (stereo not drawn), the outcome was inactive. As to `CCCC(C)C=O` (stereo not drawn), the molecule was called inactive. `CCCCCCCCCCCCCCCCCC(=O)OCC(CC)CCCC` (stereo not drawn): the call was inactive. Regarding `NCCNCCN`, the outcome was inactive. The same measure, in the same setting: with `C=C(C)C(=O)Nc1ccc(Cl)c(Cl)c1` the entry was “inactive”; with `COC(=O)c1ccc(C)cc1`, “inactive”; with `Nc1cccc(S(=O)(=O)c2cccc(N)c2)c1`, “inactive”. Regarding `O=C1c2ccccc2C(=O)N1SC1CCCCC1`, the result was inactive. The same measure, in the same setting: next, `CCCC(=O)C(C)=O`: “inactive”. `C=O`: the result was inactive. Same read-out and setting: next, `NNc1nc(-c2ccc(N)cc2)cs1`: “inactive”; `CC(C)c1ccc(C(C)C)cc1`: “inactive”; `Cc1ccc(Nc2ccc(O)c3c2C(=O)c2ccccc2C3=O)cc1`: “inactive”. On to `COCCOCCOCCOCCOCCO`, for which the molecule was classed as inactive.

As to `Cc1ccc2sc3cccc(C)c3c2c1`, the call was inactive.

With `CNC[C@H](O)c1cccc(O)c1`, the outcome was inactive. As to `CC(C)c1cccc(O)c1`, the molecule was called inactive. For the molecule `CCCCCC(=O)OCCc1ccccc1`, the call was inactive. Same read-out and setting: next, `COc1ccc(OC)c(OC)c1`: “inactive”. On to `CNC(=O)Oc1ccc2c(c1)[C@]1(C)CCN(C)[C@@H]1N2C`, for which the outcome was inactive. On to `CCOC(=S)SSC(=S)OCC`, for which the outcome was inactive.

The target of the next experiment is Estrogen receptor (Homo sapiens) (UniProt P03372). The experiment can be described thus: ATG_ERa_TRANS: Attagene TRANS-FACTORIAL HepG2 Assay for human Estrogen Receptor alpha (ERa) (AID 2282970). The following applies: HepG2 Attagene TRANS ERa GAL4 reporter, mRNA. The essentials:
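Transfected HepG2 cells carrying GAL4-UAS-driven reporter units were dosed for 24 hours. Total RNA was reverse-transcribed, reporter sequences PCR-amplified, FAM-labelled, HpaI-digested and resolved by capillary electrophoresis. Increases over DMSO control defined activity.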
For `C=CC(C)(CCC=C(C)C)OC=O` (stereo not drawn), the molecule was called inactive. As to `CCc1c(C)cc(N)c(CC)c1N`, the result was inactive.

With `O=P(c1ccccc1)(c1ccccc1)c1ccccc1`, the molecule was classed as inactive. For `CCCCc1ccc(N)cc1`, the concentration at half-maximal activity (AC50) – broadly, the concentration at which the activity in the assay is half-maximal – was 12.8 µM (active).

Regarding `Clc1sc(Cl)c(Cl)c1Cl`, the call was inactive. Take `O=C1OC2(c3cc(Br)c(O)c(Br)c3Oc3c2cc(Br)c(O)c3Br)c2c(Cl)c(Cl)c(Cl)c(Cl)c21`: the call was inactive. For `CN(C)CCCN`, the molecule was called inactive. For the molecule `CC1=CCC2C(C1)C2(C)C` (stereo not drawn), the AC50 was 77.3 µM (active). As to `C=C(C)C(=O)Nc1ccc(Cl)c(Cl)c1`, the call was inactive. On to `COC(=O)c1ccc(C)cc1`, for which the molecule was called inactive. As for `Nc1cccc(S(=O)(=O)c2cccc(N)c2)c1`, the molecule was classed as inactive. For `O=C1c2ccccc2C(=O)N1SC1CCCCC1`, the concentration at half-maximal activity (AC50) was 46 µM (active). Consider `NNc1nc(-c2ccc(N)cc2)cs1`, for which the outcome was inactive. On to `CC(C)c1ccc(C(C)C)cc1`, for which the outcome was inactive. As to `Cc1ccc(Nc2ccc(O)c3c2C(=O)c2ccccc2C3=O)cc1`, the molecule was classed as inactive. With `Cc1ccc2sc3cccc(C)c3c2c1`, the outcome was inactive. `CC(C)c1cccc(O)c1`: the AC50 was 71.2 µM (active). As to `CCCCCC(=O)OCCc1ccccc1`, the molecule was classed as inactive. Regarding `COc1ccc(OC)c(OC)c1`, the outcome was inactive. As to `CCOC(=S)SSC(=S)OCC`, the molecule was classed as inactive.
